Screens: PubChem BioAssay, several laboratories
Rows were chosen to be rich in hits. Some 2.1% of all compounds tested hit in one or more screens of this group.
Ba/F3 V617F tox: lowers viability of Ba/F3 cells expressing EpoR and JAK2V617F | ATP luminescence | inhibition, % at 5.6 µM | 1.1% of 220,000 active;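 active = inhibition above the campaign mean plus 3 SD over all tested compounds, cut at about 24% in these data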;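 also: cytokine-independent growth of Ba/F3 cells driven by EpoR plus mutant JAK2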
APP transl inh: APP translation inhibition. SH-SY5Y APP 5'UTR-luciferase reporter, luminescence. inhibition, % at 2 µM. 0.82% of 190,000 active. AID 1285;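 active = inhibition above a set limit, derived from the sample mean plus 3 SD, cut at about 45% in these data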
KLF5 inh: suppresses KLF5 promoter-driven expression | DLD-1 KLF5 promoter-luciferase reporter, luminescence | 0.23% of 290,000 active | AID 1700 | inhibition, % at 5 µM;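 active = inhibition above a per-plate limit of that plate's mean compound inhibition plus 3 SD, cut at about 60% in these data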;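 also: higher means less KLF5 promoter-driven luciferase light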
BaF3 parental: parental Ba/F3 viability inhibition as JAK2V617F counter-screen; CellTiter-Glo ATP luminescence; inhibition, % at 5.6 µM; 1.1% of 220,000 active; AID 1486;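 active = inhibition above a per-campaign cutoff, the mean inhibition of all tested compounds plus 3 SD, cut at about 27% in these data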
aSyn 5UTR inh: MLPCN primary screen, SNCA 5' untranslated region | 0.82% of 300,000 active | alpha-synuclein 5'UTR reporter, inhibitor activity | inhibition, % (tested at 7.5 µM) | AID 1813; in the data active = inhibition above about 60%;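 also: H4 neuroglioblastoma cells stably carrying SNCA 5'UTR luciferase fusion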
IEC-6 tox: IEC-6 cytotoxicity, counter-screen for KLF5 inhibitors. luminescence viability. inhibition, % at 5 µM. 0.78% of 290,000 active; in the data active = inhibition above about 22%
Of the large screens only hits and unclear results are named; the others gave an inactive call.

COc1ccc(C(=O)COc2ccc3c(C)cc(=O)oc3c2)cc1	none (no result: Ba/F3 V617F tox, APP transl inh, BaF3 parental)
COc1cc(C(=O)NCCOc2ccccc2)cc(OC)c1OC	none (no result: Ba/F3 V617F tox, APP transl inh, BaF3 parental)
O=C(Nc1ccncc1)Nc1cccc(C(F)(F)F)c1	none (no result: Ba/F3 V617F tox, APP transl inh, BaF3 parental)
CS(=O)(=O)c1nc(-c2ccc(F)cc2)cc(C(F)(F)F)n1	IEC-6 tox 25.1
Cc1cccc(NS(=O)(=O)c2ccc(OCC(=O)N3CCCC3)cc2)c1	none (no result: Ba/F3 V617F tox, APP transl inh, BaF3 parental)
CC(C)OC(=O)/C(C#N)=C/c1cn(Cc2ccccc2)c2ccccc12	aSyn 5UTR inh 75
O=C(NCCN1CCOCC1)C(=O)NCC1OCCCN1S(=O)(=O)c1cc(F)ccc1F (configuration not stated)	none (no result: Ba/F3 V617F tox, APP transl inh, BaF3 parental)
COc1cccc(-c2cc3nc4c(c(N5CCC6(CC5)OCCO6)n3n2)CCC4)c1	none
N#C/C(=C/c1ccc(N2CCOCC2)o1)c1ccc(Cl)cc1	Ba/F3 V617F tox 47, BaF3 parental 56
Nc1cc2c3c(cccc3c1)C(=O)N(CCN1CCCC1)C2=O	Ba/F3 V617F tox 97, BaF3 parental 83, IEC-6 tox 62 (no result: APP transl inh)
O=c1[nH][nH]cc1C=Nc1ccc(Cl)cc1Cl	APP transl inh 63.9
CCCCOC(=O)C[N+](C)(C)CCOC1CC2CCC1(C)C2(C)C (configuration not stated)	Ba/F3 V617F tox 54, BaF3 parental 58
Cn1c(-c2ccc3ccccc3n2)[n+](C)c2ccccc21	Ba/F3 V617F tox 89.0, BaF3 parental 63.3 (no result: APP transl inh)
Nc1nonc1C(=O)NCCNCc1ccccc1OCc1ccccc1F	none
O=C(Nc1ccc(Oc2ccc(NC(=O)Nc3ccc([N+](=O)[O-])cc3)cc2)cc1)Nc1ccc([N+](=O)[O-])cc1	aSyn 5UTR inh 91 (no result: APP transl inh)
Cc1ccc2cc(CN(c3cccc(C)c3C)S(=O)(=O)c3ccccc3)c(=O)[nH]c2c1	none (no result: Ba/F3 V617F tox, APP transl inh, BaF3 parental)
NC(N)=NC(N)=Nc1ccc(SC(F)(F)F)cc1	Ba/F3 V617F tox 75, BaF3 parental 67, IEC-6 tox 35
COc1ccccc1-n1cc(-c2ccccc2)c2c(=S)nc[nH]c21	none (no result: Ba/F3 V617F tox, APP transl inh, BaF3 parental)
CCCOc1ccc(C(=O)C(c2ccccc2)N2CCOCC2)cc1 (configuration not stated)	none
COc1ccc(CN=C(N)N=C(N)N)cc1Cl	none
CC1(C)Cc2c(c(-c3ccccc3)nc(N3CCOCC3)c2C(N)=O)CO1	APP transl inh 66
COc1ccccc1/C=C/CN1CCCC(CCC(=O)NCc2ccccc2F)C1 (configuration not stated)	none
CCOc1ccc(N2C(=O)CC(Sc3ccccc3C(=O)O)C2=O)c([N+](=O)[O-])c1 (configuration not stated)	none
COc1cccc(CCc2nnc(N)s2)c1	none (no result: Ba/F3 V617F tox, APP transl inh, BaF3 parental)
Cc1ccc(C(=O)c2cccc(N)c2)cc1C	APP transl inh 49, aSyn 5UTR inh 82
Cc1ccc(/C=C2\SC(=S)N(CCCC(=O)Nc3ccccn3)C2=O)cc1	APP transl inh 55.3, aSyn 5UTR inh 106.8
COc1ccc(S(=O)(=O)Nc2cc(Sc3ncn[nH]3)c(O)c3ccccc23)cc1	Ba/F3 V617F tox 89.8, KLF5 inh 89.2, BaF3 parental 86.6 (no result: aSyn 5UTR inh)
O=C(Nc1ccc(Cl)cn1)c1ccccc1[N+](=O)[O-]	none
CCOC(=O)C1CCN(C(=O)c2cc(C(C)(C)C)nn2Cc2ccccc2)CC1	none (no result: APP transl inh)
COC(=O)C[C@](O)(CCCC(C)(C)O)C(=O)O[C@@H]1C(OC)=C[C@]23CCCN2CCc2cc4c(cc2[C@H]13)OCO4	aSyn 5UTR inh 127 (no result: Ba/F3 V617F tox, APP transl inh, KLF5 inh, BaF3 parental, IEC-6 tox)
O=C1C2C3C=CC(C3)C2C(=O)N1/N=C/c1cn(Cc2ccc(F)cc2)c2ccccc12 (configuration not stated)	none
COc1ccccc1-[n+]1c(C)cc(/C=C2\Sc3ccccc3N2C)cc1C	Ba/F3 V617F tox 99, BaF3 parental 96 (no result: APP transl inh)
Cc1ccccc1-c1nnc(SCC(=O)N2CCCC2)o1	none (no result: Ba/F3 V617F tox, APP transl inh, BaF3 parental)
O=C(CNC(=O)N1CC(=O)Nc2ccccc21)NCc1cccc(Cl)c1	none (no result: Ba/F3 V617F tox, APP transl inh, BaF3 parental)
O=C(NNC(=O)c1ccccc1OCc1ccccc1)c1ccccc1O	aSyn 5UTR inh 65 (no result: Ba/F3 V617F tox, APP transl inh, BaF3 parental)
O=C(O)c1cccc(NC(=O)C23CC4CC(C2)CC(n2cnc(Cl)n2)(C4)C3)c1	none
COc1ccc(Cn2c(-c3ccc(C)cc3)c[n+]3ccccc23)cc1	Ba/F3 V617F tox 90.0, BaF3 parental 70.7
O=C1CSC(c2ccc(Cl)cc2)N1C1CCCCC1 (configuration not stated)	BaF3 parental 40.0
c1ccc(CC2CCN(c3ncnc4sccc34)CC2)cc1	Ba/F3 V617F tox 37.1, BaF3 parental 43.9
O=Cc1ccc(Oc2cnccn2)cc1	APP transl inh 76
N#C/C(=C\c1ccc(N2CCOCC2)o1)c1ccccc1	BaF3 parental 30
Cc1cccc2cc(/C=N/NC(=O)c3ccncc3)c(Cl)nc12	none (no result: APP transl inh)
COc1ccc(CNC(=O)C/C(C)=N/NC(=O)Cc2ccc(OC)c(OC)c2)cc1	none
O=C(NC(=O)c1ccccc1)Nc1ccccc1	aSyn 5UTR inh 72 (no result: Ba/F3 V617F tox, APP transl inh, BaF3 parental)
Cc1cc(C(=O)N/N=C/c2cc(N=Nc3ccccc3)ccc2O)n[nH]1	APP transl inh 50, aSyn 5UTR inh 66
CCCCN(CCCNC(=O)CN1C(=O)COc2ccc(S(=O)(=O)N3CCC(C)CC3)cc21)Cc1ccccc1	none (no result: Ba/F3 V617F tox, APP transl inh, BaF3 parental)
C=CC[n+]1c(-c2ccc(OC)cc2)csc1NNC(=O)Nc1ccccc1	none
COc1ccc(-c2nc3ccccc3s2)cc1O	aSyn 5UTR inh 85.4
COC(=O)c1ccccc1NC(=O)Cn1c(-c2nonc2N)nc2ccccc21	Ba/F3 V617F tox 50, APP transl inh 95, BaF3 parental 50, IEC-6 tox 35
NS(=O)(=O)c1ccc(NC(=O)CN2C(=O)C3C4C=CC(C4)C3C2=O)cc1 (configuration not stated)	none
CCCCN(CCCC)S(=O)(=O)c1ccc(C(=O)Nc2nnc(COC)o2)cc1	aSyn 5UTR inh 62
COc1ccc(N2C(=O)C(Cl)=C(Oc3cccc(OC)c3)C2=O)cc1	APP transl inh 49
Cc1ccc(OCc2cc(C(=O)Nc3ccccc3)oc2C)cc1	none
Cc1ccccc1Cn1ccc(=NCc2ccccc2)cc1	Ba/F3 V617F tox 100, BaF3 parental 79
O=C1N=C(N2CCOCC2)S/C1=C/c1ccc(-c2ccc(F)cc2)o1	none
O=C(O)CCC(=O)N1CCN(S(=O)(=O)c2ccc3ccccc3c2)CC1	none (no result: Ba/F3 V617F tox, APP transl inh, BaF3 parental)
CC(=O)/C(=N\Nc1ccccc1)Sc1cccc2cccnc12	none
Cc1cc(Sc2nnc(N)s2)c2ccccc2n1	Ba/F3 V617F tox 96, BaF3 parental 77 (no result: APP transl inh)
O=C(NCc1cccnc1)NC1(C(F)(F)F)Oc2ccc(Cl)cc2O1 (configuration not stated)	Ba/F3 V617F tox 52, BaF3 parental 39
O=C1C=C(N2CCCCC2)c2ccccc2C1=O	aSyn 5UTR inh 122.4 (no result: Ba/F3 V617F tox, APP transl inh, KLF5 inh, BaF3 parental, IEC-6 tox)
COCCn1cnc2cc(C)c(C)cc21	BaF3 parental 44
O=C(O)c1ccccc1N/N=C/c1cc(Br)cc(Br)c1O	none (no result: APP transl inh)
Cc1ccc(C)c(S(=O)(=O)N2C(=S)NC(=O)C2CC(C)C)c1 (configuration not stated)	APP transl inh 77
NC(=O)CCCn1c(C(=O)c2cc(Cl)c(N)c(Cl)c2)c2ccc([N+](=O)[O-])cc2[n+]1[O-]	aSyn 5UTR inh 71.4 (no result: Ba/F3 V617F tox, APP transl inh, KLF5 inh, BaF3 parental, IEC-6 tox)
CC1(C)Cc2c(sc(NC(=O)C(=O)N3CCN(CCO)CC3)c2C(N)=O)CO1	none (no result: Ba/F3 V617F tox, APP transl inh, BaF3 parental)
CCN(Cc1ccncc1)C(=S)Nc1ccc(Cl)cc1	Ba/F3 V617F tox 24.0, BaF3 parental 26.9
Cc1ccc(CCC(=O)NCc2ccccc2)o1	none (no result: Ba/F3 V617F tox, APP transl inh, BaF3 parental)
